The results in this text go back to PubChem BioAssay (NCI).

This is part of a sample that, as a whole, favours compounds with a hit. Of some 83,000 tested, about 20% had one in any assay.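 Testing used 96-well plates and a 48-hour single-concentration exposure. Example: -40 means 40% of the starting cells died.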 A number with no mark means an inactive call. Activity calls are given as the source filed them. Rule for the calls: active = growth percent below 10; inactive = the rest.

Among the test systems are SR leukemia; RPMI-8226 leukemia; OVCAR-8 ovarian; OVCAR-5 ovarian; OVCAR-4 ovarian; IGROV1 ovarian; OVCAR-3 ovarian; HS 578T breast; NCI/ADR-RES ovarian; T-47D breast; BT-549 breast; MDA-MB-435 melanoma; SW-620 colon; MCF7 breast; HCT-116 colon; HCC-2998 colon; KM12 colon; SK-OV-3 ovarian.
Experiment in all cases: NCI-60 one-dose screen, 48 h (100 = growth as untreated, 0 = no growth, -100 = all killed)
Holding throughout (conditions): 10 µM unless noted

As for `COc1ccc(-c2cc(=O)[nH]c3c(OC)c4ccccc4c(OC)c23)cc1`, the growth in the experiment on SR leukemia was -14% (active); in the experiment with RPMI-8226 leukemia it was 4.21% (active); in the experiment on OVCAR-8 ovarian, 33.3%; in the experiment on OVCAR-5 ovarian, 36.3%; with OVCAR-4 ovarian, 30.8%; in the experiment on IGROV1 ovarian, 32.8%. In addition, the growth in the experiment on OVCAR-3 ovarian was -43.2% (active); with HS 578T breast it was -6.69% (active); in the experiment with NCI/ADR-RES ovarian, 3.17% (active); with T-47D breast it was 31.6%; with BT-549 breast, 26%; in the experiment with MDA-MB-435 melanoma it was -28.9% (active). For the same compound, the growth is 19.6% in the experiment with SW-620 colon; 13.4% in the experiment on MCF7 breast; 12.1% in the experiment on HCT-116 colon; 0.772% (active) in the experiment with HCC-2998 colon; 2.11% (active) with KM12 colon.
Consider `C=C1CCC2C3(C)COC(c4ccccc4Br)OC3CCC2(C)C1C/C=C1/C(=O)OCC1OC(C)=O` (centres undefined), for which the growth in the experiment with SR leukemia is -40.9% (active); in the experiment on RPMI-8226 leukemia, -47% (active); in the experiment with OVCAR-8 ovarian, -36.2% (active); in the experiment on OVCAR-5 ovarian it was -38.3% (active); in the experiment on OVCAR-4 ovarian, -62.2% (active); with IGROV1 ovarian, -9.12% (active). For the same compound, the growth is -88.8% (active) with OVCAR-3 ovarian; -30.9% (active) with HS 578T breast; -3.45% (active) with NCI/ADR-RES ovarian; -68.9% (active) with T-47D breast; -38.6% (active) in the experiment with MDA-MB-435 melanoma; -73.1% (active) in the experiment on SW-620 colon. The growth with MCF7 breast was -68.9% (active); in the experiment with HCT-116 colon, -91% (active); in the experiment with HCC-2998 colon it was 55.4%; with KM12 colon, -56.7% (active).
For `COc1cccc(/C=C\C(=O)c2ccccc2)c1`, the growth with SR leukemia was 47.5%; with RPMI-8226 leukemia, 6.17% (active); with OVCAR-8 ovarian it was 81.4%; in the experiment with OVCAR-5 ovarian, 94.7%; with OVCAR-4 ovarian it was 47.4%; in the experiment on IGROV1 ovarian, 2.47% (active). Besides, the growth in the experiment on OVCAR-3 ovarian is -4.31% (active); in the experiment on HS 578T breast it was 85.8%; in the experiment with NCI/ADR-RES ovarian it was 88%; in the experiment on T-47D breast, 56.5%; with MDA-MB-435 melanoma it was 72.9%; in the experiment on SW-620 colon, 15%. In addition, the growth was 11.5% with MCF7 breast, 16.2% in the experiment with HCT-116 colon, 104% with HCC-2998 colon and 8.52% (active) with KM12 colon.
For the compound `C/C=C/C(N)=O`, the growth in the experiment on SR leukemia was 92%; in the experiment on OVCAR-8 ovarian, 106%; in the experiment on OVCAR-5 ovarian, 100%; in the experiment on OVCAR-4 ovarian it was 107%; in the experiment with SK-OV-3 ovarian it was 110%; with IGROV1 ovarian it was 106%. Moreover, the growth in the experiment with OVCAR-3 ovarian is 99%; with HS 578T breast, 99.9%; in the experiment with NCI/ADR-RES ovarian, 106%; in the experiment with T-47D breast, 115%; in the experiment on BT-549 breast it was 99.7%; in the experiment on MDA-MB-435 melanoma it was 96.4%. Moreover, the growth is 96.8% with SW-620 colon; 92.1% with MCF7 breast; 98.4% in the experiment on HCT-116 colon; 109% in the experiment with HCC-2998 colon; 103% with KM12 colon.
As for `Oc1ccc2c(=S)cc(-c3ccc(Br)cc3)oc2c1O`, the growth was 1.21% (active) in the experiment with SR leukemia; -6.62% (active) in the experiment with OVCAR-8 ovarian; 67.9% in the experiment on OVCAR-5 ovarian; -1.04% (active) in the experiment on OVCAR-4 ovarian; 62.3% with SK-OV-3 ovarian; 19% in the experiment with IGROV1 ovarian. Moreover, the growth was -21.7% (active) with OVCAR-3 ovarian; 84% with HS 578T breast; -8.87% (active) in the experiment on NCI/ADR-RES ovarian; 2.92% (active) in the experiment on T-47D breast; 44.6% with BT-549 breast; 23.3% in the experiment with MDA-MB-435 melanoma. The growth with SW-620 colon is 5.25% (active); with MCF7 breast, -31.9% (active); with HCT-116 colon, -22% (active); in the experiment on HCC-2998 colon it was 73.8%; with KM12 colon, 12.9%.
For `COc1ccc(/C=C2\N=C3Sc4cc(Cl)ccc4C(=O)N3C2=O)cc1`, the growth in the experiment on SR leukemia is 88.4%; in the experiment on RPMI-8226 leukemia, 101%; in the experiment with OVCAR-8 ovarian, 94.6%; in the experiment with OVCAR-5 ovarian it was 98.1%; in the experiment on OVCAR-4 ovarian, 103%; with IGROV1 ovarian it was 107%. Also, the growth in the experiment on OVCAR-3 ovarian is 104%; in the experiment on HS 578T breast, 102%; in the experiment on NCI/ADR-RES ovarian, 106%; in the experiment on T-47D breast, 92%; with MDA-MB-435 melanoma it was 102%; with SW-620 colon, 97.1%. In addition, the growth is 94.7% in the experiment with MCF7 breast, 104% in the experiment with HCT-116 colon, 118% in the experiment with HCC-2998 colon and 104% in the experiment on KM12 colon.
Regarding `CC1(C)OCC2OC3(C(=O)O)OC(C)(C)OC3C2O1` (centres undefined), the growth in the experiment on SR leukemia was 101%; in the experiment on RPMI-8226 leukemia it was 117%; in the experiment with OVCAR-5 ovarian it was 106%; in the experiment on OVCAR-4 ovarian it was 118%; in the experiment on IGROV1 ovarian it was 106%; with OVCAR-3 ovarian it was 99.2%. Besides, the growth in the experiment on HS 578T breast was 102%; in the experiment on NCI/ADR-RES ovarian, 107%; in the experiment on T-47D breast, 95.4%; in the experiment on BT-549 breast it was 105%; with MDA-MB-435 melanoma, 104%; in the experiment on SW-620 colon it was 109%. For the same compound, the growth in the experiment with MCF7 breast was 112%; with HCT-116 colon, 106%; in the experiment with HCC-2998 colon it was 102%; in the experiment on KM12 colon, 100%.
Take `COc1ccc(/C=C2\CN(C(=O)CCN3CCC(=NO)CC3)C/C(=C\c3ccc(OC)cc3)C2=O)cc1`: the growth in the experiment with SR leukemia was 2.16% (active); in the experiment on RPMI-8226 leukemia, -11.1% (active); with OVCAR-8 ovarian it was 19.6%; in the experiment with OVCAR-5 ovarian it was -4.94% (active); with OVCAR-4 ovarian it was 28.2%; with IGROV1 ovarian, -14.1% (active). In addition, the growth was 6.9% (active) in the experiment on OVCAR-3 ovarian; 6.95% (active) with HS 578T breast; 11.3% with NCI/ADR-RES ovarian; 23.3% with T-47D breast; 15.2% with BT-549 breast; -61.4% (active) in the experiment on MDA-MB-435 melanoma. The growth was -39.3% (active) in the experiment on SW-620 colon; -0.32% (active) in the experiment with MCF7 breast; -31.8% (active) with HCT-116 colon; -89.5% (active) with HCC-2998 colon; -59.6% (active) in the experiment on KM12 colon.
Turning to `Cc1ccc(S(=O)(=O)N(CCc2ccc(Cl)cc2)S(=O)(=O)c2ccc(C)cc2)cc1`, the growth in the experiment on SR leukemia was 82.5%; with RPMI-8226 leukemia it was 76.9%; in the experiment on OVCAR-5 ovarian it was 106%; with OVCAR-4 ovarian, 86.5%; in the experiment with SK-OV-3 ovarian, 85.2%; with IGROV1 ovarian, 89.1%. The growth in the experiment with OVCAR-3 ovarian is 95%; with HS 578T breast, 103%; in the experiment with NCI/ADR-RES ovarian, 87.9%; in the experiment with T-47D breast, 82%; in the experiment with BT-549 breast it was 98.8%; in the experiment on MDA-MB-435 melanoma it was 95.4%. Also, the growth with SW-620 colon is 101%; in the experiment with MCF7 breast, 87.9%; with HCT-116 colon, 93.3%; in the experiment with HCC-2998 colon, 88.1%; with KM12 colon it was 91.7%.
